# Records with an inconclusive call do not appear. Active and inactive are the calls of the source. How the source made its calls: active means hit-call score of the fitted dose curve at least 0.9, where 1 is the maximum; inconclusive means response in the unintended direction; inactive means score below 0.9.
# How the values were obtained:
# [1] = molecular target: human Vascular Endothelial Growth Factor Receptor 1 (VEGFR1), FLT1 (gene 2321) (UniProt P17948); test: NVS_ENZ_hVEGFR1: NovaScreen (NVS) Enzymatic Assay for human Vascular Endothelial Growth Factor Receptor 1 (VEGFR1) (AID 2283226)
# Outline: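 Kinase activity of recombinant human VEGFR1 was read by fluorescence after electrophoretic separation of product from substrate, 1 h post-dosing; initial duplicate single-point testing at 25 uM, followed by concentration-series follow-up, with DMSO as baseline.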
# [2] = molecular target: rabbit Imidazoline 2 Central (I2C), CKB (gene 100009085) (UniProt P00567); test: NVS_ENZ_rabI2C: NovaScreen (NVS) Enzymatic Assay for rabbit Imidazoline 2 Central (I2C) (AID 2283228)
# Outline: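 Rabbit brain membranes, cell-free; readout by filter-based scintillation counting 1.5 hours after dosing, loss of signal vs DMSO. Initial duplicate test at 25 uM, then concentration-response with 50 uM top concentration.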
# [3] = molecular target: sheep Cyclooxygenase-2 (Cox2), PTGS2 (gene 443460) (UniProt P79208); test: NVS_ENZ_oCOX2: NovaScreen (NVS) Enzymatic Assay for sheep Cyclooxygenase-2 (Cox2) (AID 2283231)
# Outline: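 Ovine placental enzyme, cell-free; chemical added, 0.66 h, absorbance (colorimetric). Screen 25 uM in duplicate; ≥threshold hits titrated, top 50 uM. Inhibition = signal loss vs DMSO.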
# [4] = molecular target: rat Constitutive Nitric Oxide Synthase (CNOS), Nos1 (gene 24598) (UniProt P29476); test: NVS_ENZ_rCNOS: NovaScreen (NVS) Enzymatic Assay for rat Constitutive Nitric Oxide Synthase (CNOS) (AID 2283236)
# Outline: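 Single 25 uM duplicate screen, then concentration series to 50 uM for chemicals meeting threshold. Rat brain membrane-derived CNOS activity detected radiometrically by filtration and scintillation counting, 1 h after compound addition; DMSO as baseline.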
# [5] = molecular target: bovine Dopamine Receptor (DR), Non-selective Binding, DRD1 (gene 281125) (UniProt Q95136); test: NVS_GPCR_bDR_NonSelective: NovaScreen (NVS) G Protein-Coupled Receptor Assay for bovine Dopamine Receptor (DR), Non-selective Binding (AID 2283241)
# Outline: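 Filter-based radioligand binding with bovine striatal membrane, incubated 1 h; DMSO as negative baseline. Initial duplicate single-point test at 25 uM preceded concentration series for actives.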
# [6] = system: bovine Histamine 1 Receptor (H1), gene 281231; test: NVS_GPCR_bH1: NovaScreen (NVS) G Protein-Coupled Receptor Assay for bovine Histamine 1 Receptor (H1) (AID 2283246)
# Outline: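 Hits from a 25 uM duplicate primary screen were retested in concentration series (top 50 uM); binding measured as scintillation-counted displacement of radioligand from bovine cerebellar membranes after 1 h, normalised to DMSO.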
# [7] = system: guinea pig Leukotriene B4 Receptor (LTB4), gene 100379538; test: NVS_GPCR_gLTB4: NovaScreen (NVS) G Protein-Coupled Receptor Assay for guinea pig Leukotriene B4 Receptor (LTB4) (AID 2283247)
# Outline: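 Membranes from guinea pig spleen incubated 2 h with radioligand and compound; bound counts measured by filtration and scintillation. Screened first at 25 uM in duplicate, then actives titrated to a 50 uM top concentration relative to DMSO.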
# [8] = system: guinea pig Muscarinic, Peripheral (Mperiperal) Receptor, Non-selective Binding, gene 100379235; test: NVS_GPCR_gMPeripheral_NonSelective: NovaScreen (NVS) G Protein-Coupled Receptor Assay for guinea pig Muscarinic, Peripheral (Mperiperal) Receptor, Non-selective Binding (AID 2283250)
# Outline: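 Screened in duplicate at 25 uM, hits retested in concentration series to 50 uM max, using bladder membrane radioligand displacement from guinea pig. Filtration and scintillation counting 1 h post-dose, fitted relative to DMSO.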
# [9] = molecular target: human Serotonin, 5-Hydroxytryptamine Receptor 5A (5HT5A), HTR5A (gene 3361) (UniProt P47898); test: NVS_GPCR_h5HT5A: NovaScreen (NVS) G Protein-Coupled Receptor Assay for human Serotonin, 5-Hydroxytryptamine Receptor 5A (5HT5A) (AID 2283251)
# Outline: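 Membranes from HEK293 cells, radioligand binding read by filtration and scintillation after 1 h. Single-concentration duplicate testing at 25 uM, then concentration-response for actives; positive-direction fitting relative to DMSO.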
# [10] = molecular target: guinea pig Opioid, Kappa 1 Receptor (OpiateK), OPRK1 (gene 100135587) (UniProt P41144); test: NVS_GPCR_gOpiateK: NovaScreen (NVS) G Protein-Coupled Receptor Assay for guinea pig Opioid, Kappa 1 Receptor (OpiateK) (AID 2283252);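 further: active means reduced radioligand binding relative to DMSO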
# Outline: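 Radioligand binding to kappa opioid receptor in guinea pig cerebellar membranes, read by filtration and scintillation at 2 h. Compounds first tested in duplicate at 25 uM, then actives in concentration series; signal loss fitted against DMSO.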
# [11] = molecular target: human Serotonin, 5-Hydroxytryptamine Receptor 7 (5HT7), HTR7 (gene 3363) (UniProt P34969); test: NVS_GPCR_h5HT7: NovaScreen (NVS) G Protein-Coupled Receptor Assay for human Serotonin, 5-Hydroxytryptamine Receptor 7 (5HT7) (AID 2283255);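 further: hits reduce specific radioligand binding relative to DMSO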
# Outline: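 Filter-bound radioactivity counted after 1 h, with loss of specific radioligand binding fitted against DMSO. Membrane protein came from CHO cells expressing human 5HT7. Chemicals were tested first at 25 uM in duplicate, then in concentration series if active.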
# [12] = molecular target: sheep Cyclooxygenase-1 (Cox1), PTGS1 (gene 443551) (UniProt P05979); test: NVS_ENZ_oCOX1: NovaScreen (NVS) Enzymatic Assay for sheep Cyclooxygenase-1 (Cox1) (AID 2283239);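 further: actives reduce cyclooxygenase activity so potencies are for inhibitors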
# Outline: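 Native ovine seminal vesicle protein serves as enzyme source in this biochemical assay. Colorimetric signal is recorded 0.66 h after chemical addition, and decreases versus the DMSO control define activity.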
# [13] = molecular target: guinea pig Leukotriene D4 Receptor (LTD4), CYSLTR1 (gene 100135514) (UniProt Q2NNR5); test: NVS_GPCR_gLTD4: NovaScreen (NVS) G Protein-Coupled Receptor Assay for guinea pig Leukotriene D4 Receptor (LTD4) (AID 2283248)
# Outline: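 Guinea pig lung membrane preparation; bound radioligand measured by filter scintillation after 1 h, loss of signal versus DMSO marking displacement. Compounds tested at 25 uM in duplicate, hits retested to max 50 uM.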
# [14] = molecular target: human Adenosine A1 Receptor (AdoRA1), ADORA1 (gene 134) (UniProt P30542); test: NVS_GPCR_hAdoRA1: NovaScreen (NVS) G Protein-Coupled Receptor Assay for human Adenosine A1 Receptor (AdoRA1) (AID 2283254)
# Outline: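 Hum. cortical membranes + radioligand, cmpd 1 h; filtration, scintillation count. Readout = decrease vs DMSO. Primary 25 uM dup; hits → conc. series.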
# Chain of sheep Cyclooxygenase-1 (Cox1), PTGS1 (gene 443551) (P05979 whole entry, looked up): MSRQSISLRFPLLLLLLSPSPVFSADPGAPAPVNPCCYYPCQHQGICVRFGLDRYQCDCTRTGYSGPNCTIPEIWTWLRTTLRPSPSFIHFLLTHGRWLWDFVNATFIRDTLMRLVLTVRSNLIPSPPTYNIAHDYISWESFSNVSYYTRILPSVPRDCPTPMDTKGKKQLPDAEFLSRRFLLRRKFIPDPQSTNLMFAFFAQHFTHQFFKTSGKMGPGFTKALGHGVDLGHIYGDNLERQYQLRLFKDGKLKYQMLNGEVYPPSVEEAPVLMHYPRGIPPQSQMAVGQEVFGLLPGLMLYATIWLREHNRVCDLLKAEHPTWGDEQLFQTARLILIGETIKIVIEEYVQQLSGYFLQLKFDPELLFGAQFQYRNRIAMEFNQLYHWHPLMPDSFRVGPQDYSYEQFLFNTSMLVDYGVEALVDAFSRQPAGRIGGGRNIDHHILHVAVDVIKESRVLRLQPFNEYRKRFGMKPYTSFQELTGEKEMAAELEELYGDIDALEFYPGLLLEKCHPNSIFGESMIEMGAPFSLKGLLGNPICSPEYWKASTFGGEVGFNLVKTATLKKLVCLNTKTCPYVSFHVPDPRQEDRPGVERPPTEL
# Chain of human Vascular Endothelial Growth Factor Receptor 1 (VEGFR1), FLT1 (gene 2321) (P17948 whole entry, looked up): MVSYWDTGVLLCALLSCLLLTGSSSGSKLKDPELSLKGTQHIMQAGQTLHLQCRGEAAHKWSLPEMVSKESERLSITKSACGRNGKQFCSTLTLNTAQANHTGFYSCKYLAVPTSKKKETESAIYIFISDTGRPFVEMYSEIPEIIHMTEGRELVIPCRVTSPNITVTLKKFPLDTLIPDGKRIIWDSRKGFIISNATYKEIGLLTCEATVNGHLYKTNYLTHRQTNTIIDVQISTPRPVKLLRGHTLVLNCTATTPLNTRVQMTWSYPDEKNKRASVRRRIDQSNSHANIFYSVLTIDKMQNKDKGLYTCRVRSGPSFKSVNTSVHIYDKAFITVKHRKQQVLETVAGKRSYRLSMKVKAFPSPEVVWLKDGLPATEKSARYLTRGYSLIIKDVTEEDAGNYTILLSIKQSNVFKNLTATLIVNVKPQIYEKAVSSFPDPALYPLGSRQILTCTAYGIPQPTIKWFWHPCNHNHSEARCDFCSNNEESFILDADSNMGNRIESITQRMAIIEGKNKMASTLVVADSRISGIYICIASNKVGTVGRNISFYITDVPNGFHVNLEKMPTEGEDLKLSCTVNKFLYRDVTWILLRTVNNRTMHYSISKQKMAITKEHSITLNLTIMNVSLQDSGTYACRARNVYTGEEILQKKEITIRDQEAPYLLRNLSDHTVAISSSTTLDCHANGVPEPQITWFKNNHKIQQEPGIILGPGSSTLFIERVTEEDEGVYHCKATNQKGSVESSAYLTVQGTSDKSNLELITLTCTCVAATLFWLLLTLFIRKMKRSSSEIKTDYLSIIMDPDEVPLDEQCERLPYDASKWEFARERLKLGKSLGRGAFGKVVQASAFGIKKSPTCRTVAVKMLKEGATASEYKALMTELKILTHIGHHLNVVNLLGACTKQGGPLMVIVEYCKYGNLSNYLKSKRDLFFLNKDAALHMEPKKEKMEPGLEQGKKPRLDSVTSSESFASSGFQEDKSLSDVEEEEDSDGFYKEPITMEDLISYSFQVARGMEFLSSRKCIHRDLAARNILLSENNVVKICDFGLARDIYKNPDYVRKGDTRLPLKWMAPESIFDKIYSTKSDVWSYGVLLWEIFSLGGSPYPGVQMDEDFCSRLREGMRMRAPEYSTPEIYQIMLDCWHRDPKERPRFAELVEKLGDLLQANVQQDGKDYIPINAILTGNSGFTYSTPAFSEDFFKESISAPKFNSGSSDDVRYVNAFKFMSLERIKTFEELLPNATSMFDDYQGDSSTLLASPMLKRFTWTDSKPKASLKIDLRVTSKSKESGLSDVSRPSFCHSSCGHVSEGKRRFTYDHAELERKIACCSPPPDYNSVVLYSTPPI
# Chain of sheep Cyclooxygenase-2 (Cox2), PTGS2 (gene 443460) (P79208 whole entry, looked up): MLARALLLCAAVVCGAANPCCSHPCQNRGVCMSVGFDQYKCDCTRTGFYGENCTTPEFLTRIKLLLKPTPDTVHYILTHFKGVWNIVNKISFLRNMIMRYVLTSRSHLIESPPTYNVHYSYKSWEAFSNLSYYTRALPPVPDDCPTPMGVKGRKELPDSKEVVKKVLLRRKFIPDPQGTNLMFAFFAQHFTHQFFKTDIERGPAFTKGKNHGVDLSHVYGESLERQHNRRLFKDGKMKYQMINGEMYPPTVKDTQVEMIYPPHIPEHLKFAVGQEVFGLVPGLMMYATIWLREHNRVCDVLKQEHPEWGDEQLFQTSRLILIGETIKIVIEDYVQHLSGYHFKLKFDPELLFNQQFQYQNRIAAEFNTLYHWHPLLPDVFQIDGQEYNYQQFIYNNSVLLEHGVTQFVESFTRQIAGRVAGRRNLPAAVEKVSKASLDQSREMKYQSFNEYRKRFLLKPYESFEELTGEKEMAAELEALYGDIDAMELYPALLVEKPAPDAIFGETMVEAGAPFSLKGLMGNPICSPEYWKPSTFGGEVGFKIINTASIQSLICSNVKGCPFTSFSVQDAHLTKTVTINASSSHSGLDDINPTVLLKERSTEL
# Chain of rabbit Imidazoline 2 Central (I2C), CKB (gene 100009085) (P00567 whole entry, looked up): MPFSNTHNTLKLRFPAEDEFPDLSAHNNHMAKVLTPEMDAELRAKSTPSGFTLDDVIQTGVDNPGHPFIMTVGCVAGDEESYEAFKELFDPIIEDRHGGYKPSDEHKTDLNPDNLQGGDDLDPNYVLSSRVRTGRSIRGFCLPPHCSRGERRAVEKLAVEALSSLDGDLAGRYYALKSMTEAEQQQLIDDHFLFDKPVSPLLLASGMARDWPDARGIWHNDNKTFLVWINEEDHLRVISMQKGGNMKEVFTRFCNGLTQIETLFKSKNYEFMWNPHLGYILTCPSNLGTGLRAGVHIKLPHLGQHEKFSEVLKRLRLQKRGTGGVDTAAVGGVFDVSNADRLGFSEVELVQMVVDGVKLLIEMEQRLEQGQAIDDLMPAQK
# Chain of human Serotonin, 5-Hydroxytryptamine Receptor 5A (5HT5A), HTR5A (gene 3361) (P47898 whole entry, looked up): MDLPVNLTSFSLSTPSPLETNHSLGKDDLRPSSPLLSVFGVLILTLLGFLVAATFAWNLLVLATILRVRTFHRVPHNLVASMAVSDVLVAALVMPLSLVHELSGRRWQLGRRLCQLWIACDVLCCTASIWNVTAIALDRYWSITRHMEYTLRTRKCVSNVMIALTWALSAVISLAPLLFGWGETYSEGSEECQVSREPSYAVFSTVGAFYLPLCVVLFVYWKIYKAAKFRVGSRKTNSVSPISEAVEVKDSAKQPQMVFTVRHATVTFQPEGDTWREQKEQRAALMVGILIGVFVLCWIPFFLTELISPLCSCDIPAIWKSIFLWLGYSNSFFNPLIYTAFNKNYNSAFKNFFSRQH
# Chain of bovine Dopamine Receptor (DR), Non-selective Binding, DRD1 (gene 281125) (Q95136 whole entry, looked up): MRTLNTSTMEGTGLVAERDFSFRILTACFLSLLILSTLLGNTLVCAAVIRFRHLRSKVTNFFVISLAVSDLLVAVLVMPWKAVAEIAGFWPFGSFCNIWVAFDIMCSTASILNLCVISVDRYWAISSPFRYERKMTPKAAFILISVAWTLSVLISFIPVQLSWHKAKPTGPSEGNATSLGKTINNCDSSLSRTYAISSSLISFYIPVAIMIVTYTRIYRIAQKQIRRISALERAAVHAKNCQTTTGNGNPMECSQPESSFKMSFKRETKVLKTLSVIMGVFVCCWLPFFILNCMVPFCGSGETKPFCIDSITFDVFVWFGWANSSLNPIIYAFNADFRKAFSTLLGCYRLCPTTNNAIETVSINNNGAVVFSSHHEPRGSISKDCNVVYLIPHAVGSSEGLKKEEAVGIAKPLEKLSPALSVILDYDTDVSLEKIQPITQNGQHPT
# Chain of human Serotonin, 5-Hydroxytryptamine Receptor 7 (5HT7), HTR7 (gene 3363) (P34969 whole entry, looked up): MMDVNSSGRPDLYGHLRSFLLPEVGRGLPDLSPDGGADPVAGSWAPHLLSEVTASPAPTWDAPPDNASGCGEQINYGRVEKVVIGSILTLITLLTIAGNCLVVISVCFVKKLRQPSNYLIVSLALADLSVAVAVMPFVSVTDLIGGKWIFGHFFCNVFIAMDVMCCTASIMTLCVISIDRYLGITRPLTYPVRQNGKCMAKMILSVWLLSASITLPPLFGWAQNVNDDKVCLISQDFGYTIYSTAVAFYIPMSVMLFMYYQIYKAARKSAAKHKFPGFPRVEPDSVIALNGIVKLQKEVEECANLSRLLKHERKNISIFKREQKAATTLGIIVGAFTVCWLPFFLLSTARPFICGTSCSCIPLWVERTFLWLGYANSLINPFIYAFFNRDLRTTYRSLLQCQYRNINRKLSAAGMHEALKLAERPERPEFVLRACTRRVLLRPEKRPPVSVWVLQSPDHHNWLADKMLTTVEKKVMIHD
# Chain of guinea pig Leukotriene D4 Receptor (LTD4), CYSLTR1 (gene 100135514) (Q2NNR5 whole entry, looked up): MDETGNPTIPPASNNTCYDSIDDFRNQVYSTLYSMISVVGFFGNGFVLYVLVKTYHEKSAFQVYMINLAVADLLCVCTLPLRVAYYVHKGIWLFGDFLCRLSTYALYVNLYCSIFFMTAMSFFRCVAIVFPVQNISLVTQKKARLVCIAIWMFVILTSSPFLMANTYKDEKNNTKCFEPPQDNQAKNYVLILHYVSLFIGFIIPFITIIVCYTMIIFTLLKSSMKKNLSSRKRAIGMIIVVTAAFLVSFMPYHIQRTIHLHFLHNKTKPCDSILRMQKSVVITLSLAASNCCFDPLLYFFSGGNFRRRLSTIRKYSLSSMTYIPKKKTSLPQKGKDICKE
# Chain of human Adenosine A1 Receptor (AdoRA1), ADORA1 (gene 134) (P30542 whole entry, looked up): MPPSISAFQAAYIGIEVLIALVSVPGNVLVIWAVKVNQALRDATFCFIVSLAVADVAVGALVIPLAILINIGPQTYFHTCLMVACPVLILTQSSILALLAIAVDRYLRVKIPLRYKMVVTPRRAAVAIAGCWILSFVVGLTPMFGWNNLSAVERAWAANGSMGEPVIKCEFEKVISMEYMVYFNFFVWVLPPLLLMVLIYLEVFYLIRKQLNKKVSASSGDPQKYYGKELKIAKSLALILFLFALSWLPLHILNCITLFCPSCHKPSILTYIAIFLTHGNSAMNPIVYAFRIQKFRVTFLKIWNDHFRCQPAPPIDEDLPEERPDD
compound,measurement,setting,value
NC(=NCCCCCCN=C(N)/N=C(\N)Nc1ccc(Cl)cc1)/N=C(\N)Nc1ccc(Cl)cc1,AC50,[1],27.6 µM (active)
N=C(N)c1ccc(OCCCCCOc2ccc(C(=N)N)cc2)cc1,AC50,[2],0.0332 µM (active)
same,AC50,[3],7.19 µM (active)
same,AC50,[4],6.42 µM (active)
same,outcome,[5],inactive
same,outcome,[6],inactive
same,AC50,[7],2.4 µM (active)
same,AC50,[8],0.954 µM (active)
same,outcome,[9],inactive
same,AC50,[10],17.2 µM (active)
same,AC50,[11],3.18 µM (active)
CCC(=O)O,AC50,[12],0.00683 µM (active)
CC1=NN(c2ccccc2)C(=O)C1,AC50,[12],28.2 µM (active)
CS(=O)(=O)c1ccc([C@@H](CC2CCCC2)C(=O)Nc2cnccn2)cc1Cl,AC50,[3],25 µM (active)
same,outcome,[13],inactive
same,outcome,[14],inactive
CNNCc1ccc(C(=O)NC(C)C)cc1,AC50,[12],25 µM (active)
CCCCCCCCCCCCCCCCCC[N+](C)(C)Cc1ccccc1,outcome,[1],inactive
same,outcome,[12],inactive
CC(=O)Nc1ccc(O)cc1,outcome,[1],inactive
same,outcome,[3],inactive
O=C(CCCN1CCC(O)(c2ccc(Cl)cc2)CC1)c1ccc(F)cc1,AC50,[2],14.4 µM (active)
same,AC50,[5],0.0124 µM (active)
same,AC50,[6],10.5 µM (active)
same,AC50,[8],5.15 µM (active)
same,outcome,[9],inactive

# Reference: PubChem BioAssay (EPA / NIEHS)
